Results on 38 compounds are retold here after PubChem BioAssay (NCI).

The nature of test [1]: NCI Yeast Anticancer Drug Screen. Data for the rad50 strain (AID 155).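 Note: 0% = growth of vehicle-only cultures of the same strain.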 The following applies: S. cerevisiae rad50 strain growth inhibition; at 50.0 µM; active compounds read high. A digest of the protocol: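 Yeast carrying a defined DNA repair defect were exposed to test compounds, and growth was compared with vehicle-treated controls to give percent inhibition.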
A short description of test [2]: NCI Yeast Anticancer Drug Screen. Data for the mec2-1 strain (AID 157). The following applies: S. cerevisiae mec2-1 strain, at 50.0 µM, active compounds read high. A digest of the protocol: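 Compounds were applied to mec2-1 yeast cells. Their growth was then compared with that of vehicle-treated cultures to give growth inhibition.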
The nature of test [3]: NCI Yeast Anticancer Drug Screen. Data for the sgs1 mgt1 strain (AID 161).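 Note: 0% = growth of cultures given vehicle only.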 The following applies: S. cerevisiae sgs1 mgt1 strain, at 50.0 µM, active compounds read high. The method in brief:
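Yeast cells carrying a defined DNA-repair defect were exposed to test compounds. Growth inhibition was measured relative to vehicle-treated controls.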

The nature of test [4]: NCI Yeast Anticancer Drug Screen. Data for the cln2 rad14 strain (AID 165).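 Note: 0% = growth equal to vehicle treated cultures.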 To be noted: S. cerevisiae cln2 rad14 strain, at 50.0 µM, active compounds read high. The method in brief:
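Strain: cln2 rad14 yeast, altered in cell cycle control and DNA damage repair. Read-out: growth inhibition vs vehicle.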

Test [5] in a line: NCI Yeast Anticancer Drug Screen. Data for the bub3 strain (AID 167). The following applies: S. cerevisiae bub3 mutant strain, at 50.0 µM, active compounds read high. The method in brief: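 Compounds were applied to a genetically altered yeast strain carrying a cell-cycle control defect. Growth inhibition was scored against vehicle-treated controls.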
A short description of test [6]: NCI Yeast Anticancer Drug Screen. Data for the mlh1 rad18 strain (AID 175). To be noted: S. cerevisiae mlh1 rad18 strain growth inhibition; at 50.0 µM; active compounds read high. A digest of the protocol:
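A repair-deficient yeast strain is exposed to test compound, and growth is scored relative to vehicle-treated controls.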

Molecules are shown by their SMILES. This is part of a sample that, as a whole, favours compounds with a hit. Of some 79,000 tested, about 15% had one in any assay. Unmarked numbers belong to inactive results. Active and inactive are the calls of the source. Cut-off read from the data, not from the text of the source: active = growth inhibition above about 70%; inactive = the rest.

Take `Cc1ccc(/C=C2/NC(=S)SC2=O)cc1`: the growth inhibition in test [1] was -14.1%; in test [2], -3.6%; in test [3], 14.6%; in test [4], 12%; in test [5] it was 1.75%; in test [6] it was -30.4%.

Regarding `Cc1cc(=O)[nH]c2c(C)cc(Cl)cc12`, the growth inhibition in test [1] is 9.95%; in test [2], -5.25%; in test [3], 14.9%; in test [4], 17.1%; in test [5], -18.4%; in test [6], 1.65%.

On to `Cc1ccc(Cl)cc1N=C=S`, for which the growth inhibition in test [1] was -22%; in test [2] it was -18.8%; in test [3], 6%; in test [4] it was -4.6%; in test [5], -38.4%; in test [6], -11.2%.

Consider `CC(C)(C)CC(C(=O)O)[Si](C)(C)C` (stereo not drawn), for which the growth inhibition was -4.55% in test [1]; 7.1% in test [2]; -1.65% in test [3]; -1.25% in test [4]; 2.9% in test [5]; -9.7% in test [6].

Regarding `C1CSCCSCCSCCSC1`, the growth inhibition is -8.05% in test [1]; -24.4% in test [2]; -13.7% in test [3]; -18.3% in test [4]; 31.9% in test [5]; -25.4% in test [6].

`O=[N+]([O-])C(C=C(n1nnc2ccccc21)n1nnc2ccccc21)=C(n1nnc2ccccc21)n1nnc2ccccc21`: the growth inhibition was -20.1% in test [1]; -2.75% in test [2]; 16.7% in test [3]; 4.2% in test [4]; -6.45% in test [5]; 5.35% in test [6].

As for `O=S(Cc1ccccc1)c1ccccc1Cn1cccc1` (stereo not drawn), the growth inhibition in test [1] is -32.8%; in test [2], -39.6%; in test [3], -19.6%; in test [4], -18.6%; in test [5], 14.2%; in test [6], -9.5%.

With `Cc1cc2c(c(N)c1C)C(=O)c1ccccc1C2=O`, the growth inhibition in test [1] is 18.4%; in test [2], 11.4%; in test [3], 31.7%; in test [4], 10.9%; in test [5] it was 26.2%; in test [6] it was 6.7%.

Consider `NC(=O)CCn1ccc2ccccc21`, for which the growth inhibition was 0.5% in test [1]; -5.8% in test [2]; 0% in test [3]; -1.25% in test [4]; 5% in test [5]; -0.85% in test [6].

As for `CCCCC(NC(=O)c1cnc2ccccc2n1)C(=O)O` (stereo not drawn), the growth inhibition in test [1] is 22.2%; in test [2], 14%; in test [3], 15.3%; in test [4], 4.6%; in test [5], 22.3%; in test [6] it was 31.6%.

On to `N#CC(CCc1ccccc1[N+](=O)[O-])(CCc1ccccc1[N+](=O)[O-])C(N)=O`, for which the growth inhibition in test [1] was 19.3%; in test [2] it was 5.55%; in test [3], 24.4%; in test [4], -18.4%; in test [5], 16.6%; in test [6] it was 39.1%.

As for `CCC(C)Nc1ncnc2c1cnn2C` (stereo not drawn), the growth inhibition in test [1] is -14.2%; in test [2], -27.9%; in test [3], -16.8%; in test [4], -32.5%; in test [5] it was -25.4%; in test [6], -10.9%.

`[Cl][Cu][Cl].c1ccc2c(c1)Sc1ccccc1[N+]2=c1ccc2nc3ccccc3sc-2c1`: the growth inhibition was 26.1% in test [1]; 45.8% in test [2]; 29.8% in test [3]; 2.7% in test [4]; 29.9% in test [5]; 35% in test [6].

As to `CC(=O)N=C1N(/C=C2\C(=O)Oc3ccccc3C2=O)C(=O)/C(=C/c2ccccc2Cl)N1C`, the growth inhibition is -13.2% in test [1]; -21.9% in test [2]; -25.7% in test [3]; 10.2% in test [4]; -16.9% in test [5]; -8.35% in test [6].

As for `CC(=O)CCC(CC(=O)O)C(C)C` (stereo not drawn), the growth inhibition in test [1] is 12%; in test [2] it was 0.05%; in test [3], 14.9%; in test [4], -9%; in test [5], 4.8%; in test [6], 24.1%.

`O=c1ccn(Cc2ccccc2)c(=O)[nH]1`: the growth inhibition is 25.6% in test [1]; -10.3% in test [2]; 4.35% in test [3]; -29.4% in test [4]; -3.95% in test [5]; 21.9% in test [6].

In the case of `CCOc1ccccc1C(=O)O`, the growth inhibition is 13.2% in test [1]; 6% in test [2]; 14.2% in test [3]; 11.4% in test [4]; -12.1% in test [5]; 11.4% in test [6].

For `O=C1Cc2c(c3ccccc3c3ccccc23)C1`, the growth inhibition in test [1] is 20.9%; in test [2], 7.5%; in test [3], -4.1%; in test [4], -41%; in test [5], 4%; in test [6] it was 20.9%.

Take `O=C(O)C(=O)/C=C(\O)c1ccc(Br)cc1`: the growth inhibition in test [1] is 32.3%; in test [2] it was 11.8%; in test [3], 3.7%; in test [4], -12.1%; in test [5] it was 36.4%; in test [6], 30.1%.

On to `CCCC(O)CN` (stereo not drawn), for which the growth inhibition in test [1] was -5.65%; in test [2], 18.2%; in test [3], -12.7%; in test [4], 9.4%; in test [5] it was -0.85%; in test [6] it was 24.9%.

`Cc1cc(N2CCCCC2)nc2ccc(Cc3ccc4nc(N5CCCCC5)cc(C)c4c3)cc12`: the growth inhibition in test [1] is 48.7%; in test [2], -7.05%; in test [3], -27.9%; in test [4], -16.4%; in test [5], -47.4%; in test [6], 27.5%.

Take `C=CC(C)(CCC=C(C)C)OC(C)=O` (stereo not drawn): the growth inhibition in test [1] was 27.6%; in test [2] it was 5.75%; in test [3] it was 14.7%; in test [4] it was 1.9%; in test [5], 23.9%; in test [6] it was 34.7%.

For `O=C1OC(C2OC(=O)C(=O)C2C(=O)c2cccc([N+](=O)[O-])c2)C(C(=O)c2cccc([N+](=O)[O-])c2)C1=O` (stereo not drawn), the growth inhibition in test [1] was 0.5%; in test [2] it was 40.9%; in test [3] it was 13.3%; in test [4] it was -33.6%; in test [5] it was -36.5%; in test [6] it was 29.6%.

Regarding `CN1CCN(C(=O)Nc2ccc(N=Nc3ccccc3)cc2)CC1`, the growth inhibition in test [1] was -9.3%; in test [2], -17.2%; in test [3] it was 6.1%; in test [4], -29.5%; in test [5] it was 16.8%; in test [6], -6.25%.

Take `OCc1cn(C(c2ccccc2)(c2ccccc2)c2ccccc2)cn1`: the growth inhibition in test [1] was -113%; in test [2], -58.3%; in test [3], -22.5%; in test [4] it was -0.85%; in test [5], -1%; in test [6] it was -30.6%.

Take `O=C1C=C(Sc2ccccc2)c2nccc3c2c1nc1ccccc13`: the growth inhibition in test [1] is 34.9%; in test [2] it was 7.6%; in test [3], 20.4%; in test [4], 6.55%; in test [5], 20.1%; in test [6] it was 30%.

Take `CC(O)CNC(=O)C(C)Oc1ccc(OCC2CCCCC2)cc1` (stereo not drawn): the growth inhibition in test [1] was -2.8%; in test [2] it was -12.9%; in test [3], 6.65%; in test [4], -9.7%; in test [5], -53.7%; in test [6] it was -15.9%.

On to `O=C(CCl)Nc1cc(C(F)(F)F)ccc1Cl`, for which the growth inhibition in test [1] is -0.15%; in test [2] it was 1.75%; in test [3] it was 18.1%; in test [4], 4.85%; in test [5], 23.9%; in test [6] it was 1.15%.

Take `COC1OC2COC(c3ccccc3)OC2C(OC(C)=O)C1OS(=O)(=O)c1ccc(C)cc1` (stereo not drawn): the growth inhibition in test [1] is -2.7%; in test [2], 14.1%; in test [3], -5.35%; in test [4], 3.35%; in test [5] it was -4.65%; in test [6], 28.8%.

`Cc1ccc(S(=O)(=O)NCCC(Cl)(Cl)Cl)cc1`: the growth inhibition in test [1] is 21.6%; in test [2], 6.8%; in test [3], 1.05%; in test [4] it was 1.2%; in test [5], 38%; in test [6], 27.7%.

On to `NC(=O)c1cccc(F)c1`, for which the growth inhibition is 13.8% in test [1]; 5.3% in test [2]; -10% in test [3]; 10.2% in test [4]; 2.1% in test [5]; 14.9% in test [6].

For `Nc1ccc(C(C(=O)O)c2ccccc2)cc1` (stereo not drawn), the growth inhibition was 10.4% in test [1]; 15.8% in test [2]; 12.6% in test [3]; 1.4% in test [4]; 20.1% in test [5]; 10.9% in test [6].

`Cc1cccc(Cl)c1OCC(=O)O`: the growth inhibition in test [1] is -1.25%; in test [2], -8.55%; in test [3], -1.95%; in test [4] it was -35.8%; in test [5], -20.8%; in test [6], -13.2%.

In the case of `CCOC(=O)CCN(CCC(=O)OCC)Cc1cc(Cl)c2cccnc2c1O`, the growth inhibition was 99.1% (active) in test [1]; 98.6% (active) in test [2]; 99% (active) in test [3]; 98.5% (active) in test [4]; 99.3% (active) in test [5]; 97.8% (active) in test [6].

In the case of `CC1C(=O)N2C(=O)C(C)C(C)C(=O)N2C(=O)C1C` (stereo not drawn), the growth inhibition in test [1] is 1.8%; in test [2], -6.25%; in test [3], 7.9%; in test [4], -12.8%; in test [5] it was 3.85%; in test [6] it was -12.5%.

For `CC(C)NCCC(O)c1cc2ccccc2o1` (stereo not drawn), the growth inhibition in test [1] is -12.8%; in test [2], -4%; in test [3], -17.6%; in test [4] it was -7.1%; in test [5], -35.5%; in test [6] it was 5.15%.

Turning to `O=C(O)c1ccc(/C=N/NC(=S)Nc2cccc3cccnc23)cc1`, the growth inhibition in test [1] is 22.1%; in test [2], 7.4%; in test [3] it was 6.6%; in test [4], 16.4%; in test [5], 10.2%; in test [6] it was -17.1%.

`Cc1cccc(C)c1N=Nc1sc(N)nc1C`: the growth inhibition in test [1] is 20.4%; in test [2] it was 10.6%; in test [3], 6.65%; in test [4], -29.9%; in test [5] it was -9.65%; in test [6], 22.9%.
